Assays:
Test in all cases: protein binding microarray; high values mean tight binding
Conditions in all cases: dsDNA, one strand shown
RELARELA (p65 homodimer) = RELARELA (p65 homodimer) (Homo sapiens, UniProt Q04206 1-307)
p50p50 homodimer = p50p50 homodimer (Homo sapiens, UniProt P19838 7-356)
p52p52 homodimer = molecular target: T1, p52p52 homodimer (Homo sapiens, UniProt Q00653 4-332)
T1 sequence: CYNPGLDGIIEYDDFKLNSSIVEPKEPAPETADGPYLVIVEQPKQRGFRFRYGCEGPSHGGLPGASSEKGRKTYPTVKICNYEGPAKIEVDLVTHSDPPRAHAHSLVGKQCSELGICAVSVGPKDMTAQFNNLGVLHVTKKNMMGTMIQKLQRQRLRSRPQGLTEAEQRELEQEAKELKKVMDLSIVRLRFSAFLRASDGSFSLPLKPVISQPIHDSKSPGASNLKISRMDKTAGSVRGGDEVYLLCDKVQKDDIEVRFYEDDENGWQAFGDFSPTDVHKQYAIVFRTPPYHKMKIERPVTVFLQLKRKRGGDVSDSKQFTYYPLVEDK

[1] = molecular target: RELA (p65) subunit of heterodimer;p50 subunit (Homo sapiens;Homo sapiens, UniProt Q04206;P19838 1-307;7-356)
RELA (p65) subunit of heterodimer;p50 subunit, sequence (Q04206 1-307, chain 1 of 2): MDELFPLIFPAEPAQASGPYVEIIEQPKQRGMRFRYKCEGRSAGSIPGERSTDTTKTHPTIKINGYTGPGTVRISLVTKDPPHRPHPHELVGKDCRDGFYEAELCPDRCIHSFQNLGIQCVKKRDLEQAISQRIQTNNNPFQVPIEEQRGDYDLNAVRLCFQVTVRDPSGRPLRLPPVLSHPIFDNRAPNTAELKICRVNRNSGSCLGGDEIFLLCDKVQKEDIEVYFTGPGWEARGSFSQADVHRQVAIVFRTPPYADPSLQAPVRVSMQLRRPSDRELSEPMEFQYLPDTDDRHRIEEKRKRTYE
RELA (p65) subunit of heterodimer;p50 subunit, sequence (P19838 7-356, chain 2 of 2): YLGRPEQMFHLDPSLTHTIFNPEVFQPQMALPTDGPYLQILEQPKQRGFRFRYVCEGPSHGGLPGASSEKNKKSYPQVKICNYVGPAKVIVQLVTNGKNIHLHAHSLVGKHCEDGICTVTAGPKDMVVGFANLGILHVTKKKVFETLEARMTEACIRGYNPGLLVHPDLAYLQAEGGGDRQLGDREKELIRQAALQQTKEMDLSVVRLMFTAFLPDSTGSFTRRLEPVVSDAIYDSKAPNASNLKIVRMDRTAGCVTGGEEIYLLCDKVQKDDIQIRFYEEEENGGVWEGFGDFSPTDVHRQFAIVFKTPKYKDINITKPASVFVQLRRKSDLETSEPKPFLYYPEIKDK

[2] = molecular target: RELA (p65) subunit of heterodimer;p52 subunit (Homo sapiens;Homo sapiens, UniProt Q04206;Q00653 1-307;4-332)
RELB subunit;p50 subunit = RELB subunit;p50 subunit (Homo sapiens;Homo sapiens, UniProt Q01201;P19838 120-401;7-356)
RELB subunit;p52 subunit = molecular target: T2, RELB subunit;p52 subunit (Homo sapiens;Homo sapiens, UniProt Q01201;Q00653 120-401;4-332)
T2 sequence 1: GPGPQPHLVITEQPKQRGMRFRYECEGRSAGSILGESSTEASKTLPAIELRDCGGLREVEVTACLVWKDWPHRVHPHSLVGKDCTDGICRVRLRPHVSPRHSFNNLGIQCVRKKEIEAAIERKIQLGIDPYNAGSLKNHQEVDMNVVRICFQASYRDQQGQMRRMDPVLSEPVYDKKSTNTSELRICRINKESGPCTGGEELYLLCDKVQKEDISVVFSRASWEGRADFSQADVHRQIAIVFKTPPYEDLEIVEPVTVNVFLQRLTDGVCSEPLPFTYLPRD
T2 sequence 2: T1 sequence

[3] = molecular target: C-Rel subunit;p50 subunit (Homo sapiens;Homo sapiens, UniProt Q04864;P19838 1-285;7-356)
[4] = molecular target: T3, C-Rel subunit;p52 subunit (Homo sapiens;Homo sapiens, UniProt Q04864;Q00653 1-285;4-332)
T3 sequence 1: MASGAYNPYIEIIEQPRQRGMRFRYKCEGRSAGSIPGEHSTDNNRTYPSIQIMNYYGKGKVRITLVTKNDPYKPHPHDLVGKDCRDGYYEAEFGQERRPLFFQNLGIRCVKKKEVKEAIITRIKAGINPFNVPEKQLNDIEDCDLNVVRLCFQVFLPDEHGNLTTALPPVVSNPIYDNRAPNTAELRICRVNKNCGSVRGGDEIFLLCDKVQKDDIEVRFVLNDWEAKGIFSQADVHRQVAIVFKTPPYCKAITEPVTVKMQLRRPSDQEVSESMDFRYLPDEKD
T3 sequence 2: T1 sequence

p50p50 homodimer, sequence (P19838 7-356): as the sequence (P19838 7-356, chain 2 of 2) above
RELARELA (p65 homodimer), sequence (Q04206 1-307): as the sequence (Q04206 1-307, chain 1 of 2) above

| Sequence | binding signal (RELARELA (p65 homodimer)) [z-score] | binding signal (p50p50 homodimer) [z-score] | binding signal (p52p52 homodimer) [z-score] | binding signal [1] [z-score] | binding signal [2] [z-score] | binding signal (RELB subunit;p50 subunit) [z-score] | binding signal (RELB subunit;p52 subunit) [z-score] | binding signal [3] [z-score] | binding signal [4] [z-score] |
| --- | --- | --- | --- | --- | --- | --- | --- | --- | --- |
| GAAGAATCCCC | 1.11 | 1.36 | 2.18 | 2.18 | 1.83 | 2.29 | 1.85 | 1.56 | 1.53 |
| GGGGTTGTCCC | 2.19 | 0.663 | 2.99 | 1.73 | 2.67 | 2.02 | 1.88 | 1.31 | 2.32 |
| GGGTAGTTCCT | 0.746 | 0.495 | 0.541 | 0.394 | 0.345 | -0.0983 | 0.0547 | 0.249 | 0.583 |
| CGAGTAACCCC | -0.498 | -0.0762 | -0.149 | -0.232 | -0.211 | -0.188 | 0.213 | -0.0464 | -0.115 |
| CAATATACCCC | -0.012 | 0.317 | 0.195 | 0.199 | 0.442 | 0.428 | 0.992 | 0.384 | 0.51 |
| GGAAAGTTCCC | 2.6 | 0.736 | 0.736 | 1.29 | 1.02 | 0.762 | 0.686 | 0.966 | 0.929 |
| GAGGGAGCCCT | -0.902 | -0.904 | -0.464 | -0.859 | -0.736 | -0.793 | -0.682 | -1.28 | -0.682 |
| CAAATTACCCT | 0.402 | 1.05 | 0.802 | 0.662 | 0.929 | 0.64 | 0.781 | 0.509 | 0.784 |
| GAATTGTTCCT | 0.0616 | -1.38 | -0.497 | -0.672 | -0.721 | -1.09 | -0.587 | -0.937 | -0.574 |
| AAATACGCCCT | 0.0178 | -0.886 | -0.502 | -0.594 | -0.758 | -1.09 | -0.751 | -0.684 | -0.592 |
| GAGTGTGCCCT | -0.0374 | -1.69 | -0.704 | -0.552 | -0.825 | -0.946 | -0.867 | -0.869 | -0.582 |
| GAGATCCTCCC | -0.414 | -0.604 | -0.376 | -0.425 | -0.539 | -0.422 | -0.686 | -0.717 | -0.442 |
| AGAGATCCCCC | -0.101 | 1.31 | 1.28 | 2.02 | 1.56 | 1.82 | 1.98 | 1.37 | 1.47 |
| AGGTTGGCCCC | -0.789 | -0.369 | -0.374 | -0.277 | -0.287 | -0.0488 | -0.238 | -0.00473 | 0.0517 |
| AGGTAAACCCC | 1.17 | 0.722 | 2.16 | 1.25 | 1.68 | 0.79 | 1.51 | 0.88 | 2.02 |
| CAGAAGATCCT | -1.03 | -2.16 | -0.765 | -1.33 | -1.13 | -1.3 | -1.12 | -1.5 | -1.07 |
| CAATAAGTCCT | 0.325 | -1.39 | -0.437 | -0.836 | -0.813 | -0.817 | -0.698 | -0.578 | -0.74 |
| AAAATAACCCC | 0.617 | 1.07 | 1.26 | 1.03 | 1.24 | 0.895 | 1.14 | 0.682 | 1.16 |
| AAGAGGCCCCT | -0.777 | 0.359 | -0.0334 | -0.301 | -0.248 | 0.196 | 0.191 | -0.344 | -0.287 |
| CAAGATCTCCT | -0.508 | -1.36 | -0.744 | -1.11 | -1.02 | -1.04 | -1.06 | -1.49 | -1.01 |
| CAGATCCCCCT | -0.0668 | 1.6 | 1.41 | 2.39 | 1.76 | 2.45 | 2.37 | 1.85 | 1.37 |
| CGATACCTCCC | -0.139 | -0.527 | -0.392 | -0.477 | -0.641 | -0.466 | -0.506 | -0.897 | -0.543 |
| CGAGGAATCCT | -0.235 | -1.18 | -0.504 | -0.879 | -0.8 | -1.08 | -0.975 | -0.824 | -0.613 |
| GGGTATATCCC | 1.19 | 0.245 | 2.43 | 0.931 | 1.62 | 0.847 | 0.92 | 0.341 | 1.12 |
| AAAGGCACCCT | -1.13 | -0.88 | -0.454 | -0.697 | -0.787 | -0.685 | -0.711 | -1.07 | -0.741 |
| AAATTGGCCCC | -0.344 | 0.122 | -0.144 | 0.118 | -0.121 | 0.375 | 0.258 | 0.04 | -0.0339 |
| GAATGCCTCCT | -0.0578 | -1.27 | -0.691 | -0.691 | -0.961 | -1.06 | -1.25 | -1.51 | -0.845 |
| GAAAATATCCT | -0.0981 | -1.17 | -0.53 | -0.742 | -0.608 | -1.05 | -0.797 | -0.995 | -0.675 |
| GGATAGTCCCT | 1 | 1.18 | 1.57 | 1.47 | 1.43 | 0.994 | 1.65 | 1.15 | 1.82 |
| CGGGACCCCCT | -0.322 | 1.2 | 0.855 | 1.01 | 0.923 | 1.13 | 1.36 | 0.895 | 0.632 |

Reference: PMC3218832
